HRas wt GTP: changes GTP binding to wildtype human HRas; P01112; GTP binding activity, % at 10 µM; GST-Ras wt beads, Bodipy-FL-GTP binding, flow cytometry; actives lie on both sides; 190,000 compounds, 0.14% hits;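 active means GTP binding activity at least 20% away from the 100% baseline, either lowered as inhibitor or raised as activator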;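 further: 0% = unlabeled GTP competition control and 100% = no-compound control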
Target sequence (P01112 whole entry, looked up): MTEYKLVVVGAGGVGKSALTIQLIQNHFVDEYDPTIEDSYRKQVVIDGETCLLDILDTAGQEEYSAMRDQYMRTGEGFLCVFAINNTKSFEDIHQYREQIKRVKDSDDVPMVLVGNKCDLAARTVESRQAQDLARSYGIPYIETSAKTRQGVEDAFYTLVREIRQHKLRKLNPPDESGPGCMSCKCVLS
Rab7 wt modul: dog Rab7 wildtype GTP binding, inhibitors and activators; GST-Rab7 beads, fluorescent GTP binding, flow cytometry; actives lie on both sides; untreated = 100%, excess cold GTP = 0%; GTP binding activity (percent of control), % at 10 µM; 190,000 compounds, 0.055% hits; AID 758;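 active means fluorescent GTP binding to Rab7 beads changed by at least 20 points from the 100% baseline, either direction, mostly lower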;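 further: median green fluorescence of bound Bodipy-FL-GTP per Rab7 bead population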
Rac1 wt modul: human Rac1 wildtype GTP binding, inhibitors and activators; P63000; GST-Rac1 beads, fluorescent GTP binding, flow cytometry; actives lie on both sides; 0 = cold GTP competed, 100 = untreated; GTP binding activity (% of control), % at 10 µM; 190,000 compounds, 0.27% hits; AID 757;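 active means GTP binding activity at least 20 points away from the 100% control level, either lower or higher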
Cdc42 wt GTP: human Cdc42 wildtype GTP binding change, either direction | P60953 | GST-Cdc42 beads, Bodipy-GTP binding, flow cytometry; actives lie on both sides | percent activity (GTP binding), % at 10 µM | 190,000 compounds, 0.2% hits | AID 761;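 active means percent activity GTP binding at least 20 points away from the 100% baseline, either down as inhibitor or up as activator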;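 further: median bead fluorescence of bound Bodipy-FL-GTP at 100 nM; 0% = excess unlabeled GTP control and 100% = no compound control; below 100% means less GTP binding so inhibitor and above means activator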
Target sequence (P60953 whole entry, looked up): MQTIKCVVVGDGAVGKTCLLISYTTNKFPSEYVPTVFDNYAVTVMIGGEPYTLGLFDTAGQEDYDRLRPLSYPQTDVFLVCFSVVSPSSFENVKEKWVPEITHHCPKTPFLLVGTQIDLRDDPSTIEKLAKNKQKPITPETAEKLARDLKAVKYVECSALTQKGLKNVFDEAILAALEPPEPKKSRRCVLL
Rab2 wt GTP: changes GTP binding to wildtype dog Rab2A, up or down | P61105 | GTP binding activity, % at 10 µM | GST-Rab2 wt beads, Bodipy-GTP binding, flow cytometry | 190,000 compounds, 0.19% hits;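 active means GTP binding activity at least 20 points away from 100%, either lowered or raised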;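 further: 0% = beads with excess unlabeled GTP and 100% = no-compound control corrected for plate trend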
Rac1 act GTP bind: human Rac1 activated mutant GTP binding change. P63000. GST-Rac1 activated beads, fluorescent GTP binding, flow cytometry; actives lie on both sides; 100% means binding = to untreated wells. percent activity (GTP binding), % at 10 µM. 190,000 compounds, 0.11% hits;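 active means GTP binding at least 20 percentage points away from the 100% baseline, in either direction, so actives lie on both sides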
* marks the source's active call; other numbers are inactive results; ? = inconclusive; [ ] = remark or other dose. Shown are actives, neighbours in structure and some others; about 0.37% of the full set was active somewhere.

SMILES	HRas wt GTP	Rab7 wt modul	Rac1 wt modul	Cdc42 wt GTP	Rab2 wt GTP	Rac1 act GTP bind
O=C(O)c1ccccc1C(=O)OCc1ccccc1	136.0*[activator]	?	160.0*[activator]	115.0	134.0*[activator]	?
COc1cc2c(cc1NCc1ccccn1)oc1ccccc12	103.0	102.0	105.0	105.0	100.0	100.0
COc1cc2[nH]c(=S)nc(NCc3ccccn3)c2cc1OC	83.0	95.0	76.0*	83.0	82.0	88.0
O=C(Nc1nc2ccccc2[nH]1)c1ccc(F)cc1	101.0	97.0	103.0	103.0	101.0	103.0
Cc1nc(Nc2ccc(C(=O)O)cc2)nc(Nc2ccc(C(=O)O)cc2)c1[N+](=O)[O-]	60.0*	84.0	62.0*	55.0*	55.0*	77.0*
O=C(NCc1ccco1)c1cnn2c(C(F)F)cc(-c3ccccc3)nc12	98.0	99.0	99.0	97.0	98.0	96.0
O=S(=O)(Nc1nc2ccccc2[nH]1)c1ccc2ccccc2c1	93.0	92.0	95.0	94.0	93.0	90.0
CCn1cc(C(=O)OCC(=O)c2cc(C)n(-c3ccccc3)c2C)c(=O)c2ccc(C)nc21	93.0	100.0	90.0	87.0	90.0	87.0
COc1ccc(-c2c(C#N)c(N)nc3c2CCc2ccccc2-3)cc1OC	100.0	97.0	105.0	98.0	98.0	95.0
N#C/C(=C(/O)COc1ccc(Br)cc1)c1nnc2n1CCCCC2	81.0	80.0	78.0*	76.0*	77.0*	75.0*
CC(C)(C)NC(=O)CCN(/N=C/c1ccc([N+](=O)[O-])o1)C1=NS(=O)(=O)c2ccccc21	42.0*	72.0*	50.0*	56.0*	45.0*	59.0*
CSCCCNC(=S)N1CCc2ccccc2C1	97.0	97.0	96.0	97.0	97.0	97.0
COCCCNC(=O)CN(c1cc(Cl)ccc1OC)S(C)(=O)=O	96.0	94.0	96.0	92.0	94.0	95.0
Cn1c(=O)c2c(nc(N/N=C/c3ccco3)n2C)n(C)c1=O	85.0	90.0	74.0*	83.0	83.0	85.0
COc1ccc2c3c(cccc13)C(=O)N(O)C2=O	84.0	89.0	79.0*	91.0	82.0	90.0
CCOC(=O)C1(Cc2cccc(OC)c2)CCN(Cc2ccc(C)s2)CC1	98.0	103.0	96.0	95.0	96.0	93.0
COc1cccc(NC(=O)NCCCN2CCN(c3ccc(F)cc3)CC2)c1	98.0	76.0*	99.0	100.0	98.0	100.0
COc1ccc(-c2cc(-c3ccc(O)cc3)nc(N)c2C#N)cc1OC	81.0	83.0	69.0*	81.0	79.0*	85.0
Nc1nc(-c2ccccc2)nc2sc3c(c12)CCCC3	95.0	99.0	100.0	96.0	95.0	98.0
NS(=O)(=O)c1ccc(CCN2C(=O)/C(=C\c3ccc(Cl)cc3)SC2=S)cc1	84.0	85.0	77.0*	84.0	82.0	85.0
Cc1ccc(S(=O)(=O)Cc2ccc(C(=O)N3CCN(c4cc(C)ccc4C)CC3)o2)cc1	87.0	84.0	80.0	81.0	80.0	77.0*
O=[N+]([O-])c1ccc(C(O)CN=Cc2ccc(O)cc2O)cc1 (configuration not stated)	98.0	100.0	99.0	97.0	98.0	95.0
Cn1nc(C(=O)NCc2cccnc2)c2ccccc2c1=O	98.0	96.0	100.0	96.0	99.0	98.0
COCCCNC(=S)NCCNc1nc2c(C)c(C)ccc2cc1C#N	96.0	95.0	99.0	101.0	98.0	94.0
COCCN=C1Sc2nc3cc4c(cc3cc2CN1CC1CCCO1)OCO4 (configuration not stated)	98.0	99.0	101.0	96.0	95.0	97.0
SMILES	HRas wt GTP	Rab7 wt modul	Rac1 wt modul	Cdc42 wt GTP	Rab2 wt GTP	Rac1 act GTP bind
CCOC(=O)Oc1ccc2oc(C)c(C(=O)OCCOC)c2c1	99.0	99.0	100.0	98.0	99.0	97.0
COc1ccc(CC(=O)Nc2ccc(S(=O)(=O)NC(C)C)cc2)cc1	33.0*	22.0*	27.0*	30.0*	29.0*	29.0*
O=S(=O)(CC(CN1CCOCC1)N1CCOCC1)c1ccccc1 (configuration not stated)	58.0*	23.0*	56.0*	60.0*	55.0*	53.0*
O=C(Cn1nc2ccccc2n1)N/N=C/c1cc([N+](=O)[O-])ccc1O	73.0*	82.0	61.0*	70.0*	70.0*	79.0*
COc1cccc(NC(=O)CN2CCN(c3ccc(F)cc3)CC2)c1	97.0	98.0	95.0	96.0	97.0	95.0
Cc1cccc(-c2nnc(NC(=O)c3ccc(N4C(=O)CCC4=O)cc3)s2)c1	105.0	101.0	113.0	107.0	103.0	101.0
CCN1CCCC1CNC(=O)c1ccc(N2CCOCC2)c(NS(=O)(=O)c2ccc(OC)cc2)c1 (configuration not stated)	99.0	97.0	103.0	103.0	101.0	98.0
Cc1ccccc1-c1nnc(NC(=O)c2ccc(N3C(=O)CCC3=O)cc2)s1	106.0	104.0	130.0*[activator]	109.0	106.0	104.0
CCCc1nc2c(=O)n(C)c(=O)nc-2n(C)n1	89.0	99.0	94.0	74.0*	89.0	84.0
COc1ccc(CC(=O)NCCC(C)C)cc1S(=O)(=O)N1CCOCC1	94.0	98.0	98.0	97.0	99.0	95.0
CO/N=C/NC(=O)NOCc1ncc(C(F)(F)F)cc1Cl	113.0	104.0	123.0*[activator]	118.0	115.0	104.0
S=C(NCCc1ccccc1)N1CCn2cccc2C1c1cccnc1 (configuration not stated)	81.0	86.0	78.0*	78.0*	80.0	77.0*
COc1ccc(CCNC(=O)CCCCCNc2nc(=S)[nH]c3ccccc23)cc1OC	94.0	101.0	94.0	97.0	92.0	95.0
COc1cc(C(=S)N2CCOCC2)ccc1OC(=O)/C=C/c1ccco1	96.0	96.0	101.0	96.0	97.0	94.0
Clc1ccc(Cn2ncc3c(N4CCCC4)ncnc32)cc1	100.0	97.0	100.0	99.0	100.0	97.0
Cc1cc(-c2n[nH]c(=S)n2/N=C/c2ccc(Cl)c([N+](=O)[O-])c2)n[nH]1	94.0	99.0	96.0	97.0	92.0	94.0
C=CCOc1ccc(C2C(C(=O)c3ccco3)=C(O)C(=O)N2c2nnc(C)s2)cc1 (configuration not stated)	96.0	93.0	95.0	91.0	91.0	89.0
COc1cc([N+](=O)[O-])ccc1N=Nc1c(N)[nH]n(-c2ccccc2)c1=O	85.0	87.0	81.0	78.0*	80.0	83.0
Cc1ccc(-n2c(=O)cc(N3CCN(C(=O)c4ccco4)CC3)[nH]c2=O)cc1	106.0	107.0	121.0*[activator]	102.0	102.0	105.0
CCCN1C(=O)/C(=C\C=C2/Sc3ccccc3N2CC)SC1=S	68.0*	77.0*	69.0*	73.0*	74.0*	75.0*
C=CC#CC[N+]1(CC#Cc2ccccc2)CCOCC1	106.0	101.0	128.0*[activator]	107.0	100.0	116.0
